Experimental findings from ChEMBL document CHEMBL3988442, “University of Dundee, Small-Polar-MMV Screening Library” (2021) are described below.

Molecules are shown by their SMILES. About 25 (0.04%) of roughly 68,000 compounds showed an effect of 50% or more. The sample holds strong results, similar compounds and a random draw of the others, so the mix is not that of the screen.

This experiment deals with T1, Methionyl-tRNA synthetase, putative (Leishmania donovani (strain BPK282A1)) (UniProt E9BF75).
T1 sequence (whole entry): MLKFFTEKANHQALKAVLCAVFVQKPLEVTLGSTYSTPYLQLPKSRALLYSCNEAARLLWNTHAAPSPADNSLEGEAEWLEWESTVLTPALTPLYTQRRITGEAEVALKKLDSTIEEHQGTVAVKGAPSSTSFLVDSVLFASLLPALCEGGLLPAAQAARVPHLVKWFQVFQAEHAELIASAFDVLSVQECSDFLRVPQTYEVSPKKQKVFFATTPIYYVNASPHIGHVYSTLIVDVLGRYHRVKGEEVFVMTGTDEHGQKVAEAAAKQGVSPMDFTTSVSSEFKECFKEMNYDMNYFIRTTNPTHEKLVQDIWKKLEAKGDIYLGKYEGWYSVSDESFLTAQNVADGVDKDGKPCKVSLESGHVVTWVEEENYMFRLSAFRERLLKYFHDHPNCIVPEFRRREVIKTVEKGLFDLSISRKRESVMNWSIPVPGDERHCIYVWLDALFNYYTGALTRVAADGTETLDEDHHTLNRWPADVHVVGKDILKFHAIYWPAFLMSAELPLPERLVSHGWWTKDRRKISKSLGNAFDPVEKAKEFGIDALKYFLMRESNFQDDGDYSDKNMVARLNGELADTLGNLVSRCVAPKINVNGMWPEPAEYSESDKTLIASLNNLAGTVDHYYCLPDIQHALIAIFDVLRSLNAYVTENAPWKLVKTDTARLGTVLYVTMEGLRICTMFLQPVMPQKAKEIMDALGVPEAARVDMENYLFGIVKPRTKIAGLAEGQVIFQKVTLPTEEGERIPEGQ
Nature of the experiment: Leishmania donovani Methionine tRNA synthetase (LdMetRS):v6. Primary screen assay. Format: functional. On the set-up: conc 80 nM, time 150 minutes.
Turning to `O=C(N1CCOCC(O)C1)C1(c2ccc(Cl)cc2)CCC1` (stereo not drawn), the inhibition (as a rule, the change of the read-out against control, counted positive when it falls) worked out at 123%.

As for `Oc1ccc(N(CCc2ccccc2)CCn2cncn2)cc1`, the inhibition is 70%.

Regarding `Cc1oncc1C(=O)N1CC[C@H]2[C@@H]1CCC(=O)N2CC1CCOCC1`, the inhibition worked out at 13.7%.

Turning to `O=C(N1CCC(O)(C(F)(F)F)C1)C1(c2ccc(Cl)cc2)CC1` (stereo not drawn), the inhibition came out at 8.1%.

Regarding `O=C(NCC1CC1)[C@H]1CC[C@@H]2[C@@H](CCN2Cc2ccoc2)O1`, the inhibition was found to be 10.8%.

`O=S(=O)(NCCSc1nccn1C1CC1)c1ccccc1`: the inhibition came out at 67.7%.

On to `CC(C)NC(=O)[C@H]1C[C@@H]2[C@@H](C1)OCCN2Cc1ccsc1`, for which the inhibition was found to be 10.1%.

`Cc1nc(CN(C)C(=O)c2ccc(Cn3cnnn3)cc2)cs1`: the inhibition is 123%.

Consider `CCC(C)NC(=O)c1ccc(-c2ccco2)[nH]c1=O` (stereo not drawn), for which the inhibition was 86.2%.

For `Cc1nc([C@@H]2C[C@@H]3CCN(C(=O)Cc4ccsc4)C[C@H]3O2)no1`, the inhibition turned out to be 8.15%.

Consider `COCCNC(=O)c1ccc2ccc(N(C)CC3CC3)n2c1`, for which the inhibition is 22.1%.

Turning to `COCc1cc(N2CCc3onc(-c4cccc(OC)c4)c3C2)ncn1`, the inhibition came out at 12.5%.

With `Cc1occc1C(=O)N1CCO[C@H]2[C@H](Oc3cccnc3)CC[C@@H]21`, the inhibition was found to be 3.85%.

Turning to `CC(C)=CCN1C[C@@H]2CN(C(=O)c3cnccc3C)C[C@]2(C(=O)O)C1`, the inhibition is 8.52%.

Turning to `CC1COc2ccccc2N1C(=O)c1cscn1` (stereo not drawn), the inhibition came to 12.4%.

For the compound `COCCNc1nc(-n2nc(C)cc2C)nc2sc3c(c12)CCCC3`, the inhibition came out at 9.06%.

As for `Cc1oncc1C(=O)N1CC[C@H]2[C@@H]1CCC(=O)N2c1cccnc1`, the inhibition was found to be 17.6%.

For `O=C(N[C@@H]1CN(Cc2cccs2)[C@@H]2CCCO[C@@H]21)c1cscn1`, the inhibition was determined as 11.8%.

Consider `Cc1cc(C)n(-c2nc(NCCCO)c3c4c(sc3n2)CCCC4)n1`, for which the inhibition turned out to be 59.5%.

Turning to `CCCN1CCN(Cc2cccc(OC)c2)[C@H]2CS(=O)(=O)C[C@H]21`, the inhibition is 12.4%.

For the compound `c1ccc(CN2C[C@H]3CC[C@@H]2CN(Cc2nnc(C4CC4)o2)C3)cc1`, the inhibition is 12.8%.

In the case of `Cc1ccc(CN2CC[C@H]3OCC[C@@]3(C(=O)N3CCCO3)C2)o1`, the inhibition was 6.85%.

Turning to `COCC(=O)N1C[C@H]2CC[C@@]3(N=C(c4ccccc4)NC3=O)[C@H]2C1`, the inhibition was determined as 8.15%.

In the case of `COc1cc(CN2CCN(CC3CC3)[C@@H]3CS(=O)(=O)C[C@@H]32)cc(OC)c1`, the inhibition was 7.26%.

As to `NC1CCN(C2CCN(c3ccc(-c4ccco4)cc3)CC2)CC1`, the inhibition was 42.5%.

For `Cc1noc([C@@]23CCO[C@@H]2CCN(C(=O)c2cc(C)c(C)s2)C3)n1`, the inhibition turned out to be 8.14%.

In the case of `Cc1nc([C@H]2C[C@@H]3CCN(C(=O)c4ccnnc4)C[C@H]3O2)sc1C`, the inhibition is 17%.

`CCN1C(=O)[C@]2(CC[C@@H]3CN(S(=O)(=O)CC(C)C)C[C@@H]32)N=C1C`: the inhibition came out at 16.2%.

Regarding `Cc1ccc(CN2CCN(CC3CC3)[C@@H]3CS(=O)(=O)C[C@@H]32)cc1C`, the inhibition was 15.6%.

Regarding `Cc1ncsc1CCN(C)C(=O)c1ccc(Cn2cnnn2)cc1`, the inhibition amounted to 16.8%.

As for `CNC(=O)[C@@]12CCC3(CCNCC3)[C@@H]1CN(S(C)(=O)=O)C2`, the inhibition turned out to be 18.3%.

With `CO[C@H]1C[C@@H]2CN(C(=O)c3cc4ccc(F)cc4[nH]3)C[C@@H]2C1`, the inhibition stood at 13.3%.

For `CCN(CC)S(=O)(=O)CCNc1nnc(C(C)C)s1`, the inhibition was -0.621%.

`CC(=O)N1CCN(c2ccc3ccc(C(=O)NC4CCCC4)cn23)CC1`: the inhibition came to 52.9%.

On to `N#Cc1cccc(CN2C[C@H](NC(=O)C3CC3)[C@H]3OCCC[C@H]32)c1`, for which the inhibition is 10.6%.

Take `CN(CC1CC1)c1ccc2ccc(C(=O)NCCc3ccccc3)cn12`: the inhibition came to 51%.

For the compound `Cc1nnc(NC(=O)NCc2ccc(N3CCNC(=O)C3)cc2)s1`, the inhibition came to 9.92%.

As for `CNC(=O)CC1COCCN1C(=O)C1(c2ccc(Cl)cc2)CCC1` (stereo not drawn), the inhibition worked out at 7.45%.

In the case of `O=C(NCc1ccco1)[C@H]1CC[C@@H]2[C@@H](CCN2c2ncccn2)O1`, the inhibition was found to be 3.27%.

Take `CCn1cc(CN2C[C@H]3CC[C@@H]2CN(C(=O)C2CCC2)C3)cn1`: the inhibition is 12.2%.

Turning to `O=C(NC1CC1)[C@H]1C[C@@H]2CCN(Cc3ccc4c(c3)OCO4)C[C@@H]2O1`, the inhibition was found to be 1.31%.

With `COC(=O)CCNC(=O)c1cccc(C(=O)N(C)c2ccccc2)c1`, the inhibition was 31.7%.

Consider `O=S1(=O)C[C@@H]2[C@H](C1)N(Cc1cc(F)cc(F)c1)CCN2CCO`, for which the inhibition was found to be 1.27%.

In the case of `CC(C)c1nnc(NCCS(C)(=O)=O)s1`, the inhibition is 1.24%.

Regarding `CN(C)C(=O)N1CCN(c2ccc3ccc(C(=O)NC4CC4)cn23)CC1`, the inhibition was 20.2%.

Regarding `CC(C)N1[C@H](CN2CCCC2)C[C@@H]2CN(Cc3cnn(C)c3)CC[C@@H]21`, the inhibition amounted to 12.3%.

Regarding `O=C1[C@H]2CC[C@H](CN(C3CCOCC3)C2)N1Cc1cscn1`, the inhibition came out at 8.93%.

For `Cc1nc(CN2C[C@@H]3CN(C(=O)c4ccnnc4)C[C@@H]3C2=O)cs1`, the inhibition stood at 13.1%.

Regarding `Cc1ccoc1C(=O)N1CC[C@H]2C[C@H](c3nnc(C4CC4)o3)O[C@@H]2C1`, the inhibition amounted to 15.5%.

For `CN(C)S(=O)(=O)N1CC[C@]2(O)CCN(Cc3cccc(F)c3)C[C@@H]2C1`, the inhibition was found to be 12.9%.

As to `Cc1ccccc1C(=O)NCc1ccc(N2CCNC(=O)C2)cc1`, the inhibition came out at 14.1%.

As for `Cc1ccc(-c2ncc(CNc3cnccc3CO)s2)cc1`, the inhibition was 1.86%.

On to `O=C1[C@H]2CN(S(=O)(=O)c3ccccc3)C[C@H]2CN1Cc1cccnc1`, for which the inhibition amounted to 4.19%.
